This excerpt belongs to a sample that is enriched for hits.
LMNA splice mod: qHTS Assay for Modulators of Lamin A Splicing; HeLa LMNA splicing GFP/RFP minigene ratio, 48 h; Potency, µM (doses to about 46.1 µM), actives largely listed as inhibitors; actives 0.01% (n = 200,000); AID 1487, 2009; active = well fitted inhibition curve with a large enough effect in the signal ratio, with a control signal flat, not every such curve was filed as active; inconclusive = small, poorly fitted or top-dose-only effect, or effect the other way, or a change in a side signal; the % refers to the signal ratio
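S3 HeLa stable clones carrying a lamin A-EGFP splicing minigene plus DsRed2 were seeded at 600 cells/well in Opti-MEM with 2% FBS, pin-dosed and incubated 48 h at 37°C. Acumen cytometry (488 nm) gave the GFP/RFP total-intensity ratio.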
IMPase Li inh: qHTS Assay for Identifying the Cell-Membrane Permeable IMPase Inhibitors: Potentiation with Lithium; actives 0.35% (n = 210,000); AID 1457, 2008; Potency, µM (series often up to 59.4 µM), most hits filed as inhibitors; CHO-M1 cells, IP1 TR-FRET (IP-One), carbachol + lithium; active = well fitted inhibition curve with a large enough effect; inconclusive = small, poorly fitted or top-dose-only effect; inactive = no such curve, though single readings can be large or run the other way;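 note: IP1 builds up when IMPase is blocked and the TR-FRET signal falls; nearly all actives have a fitted effect of over 50% in size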
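IP1 accumulation measured by competitive TR-FRET in lysed CHO-M1 cells after 30 min compound exposure at 37C, with a small lithium addition to potentiate weak responses. Hill-equation AC50 from ratio and donor-channel data.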
IMPase inh: qHTS Assay for Identifying the Cell-Membrane Permeable IMPase Inhibitors. inhibition (IP1 accumulation), % at 46.1 µM. 120,000 tested, under 10 active. CHO-M1 cells, IP1 accumulation, HTRF TR-FRET ratio. AID 901, 2007. Inositol monophosphatase 1 (Rattus norvegicus), P97697; active = well fitted curve in the direction sought with a large enough effect in the signal ratio, not every such curve was filed as active; inconclusive = small, poorly fitted or top-dose-only effect, or a change in a side signal; inactive = no such curve, though single readings can be large or run the other way; the % refers to the signal ratio;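 note: cells stimulated with carbachol in lithium chloride buffer; higher means more IMPase inhibition seen as more IP1 and lower FRET ratio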
Target sequence (P97697 whole entry, looked up): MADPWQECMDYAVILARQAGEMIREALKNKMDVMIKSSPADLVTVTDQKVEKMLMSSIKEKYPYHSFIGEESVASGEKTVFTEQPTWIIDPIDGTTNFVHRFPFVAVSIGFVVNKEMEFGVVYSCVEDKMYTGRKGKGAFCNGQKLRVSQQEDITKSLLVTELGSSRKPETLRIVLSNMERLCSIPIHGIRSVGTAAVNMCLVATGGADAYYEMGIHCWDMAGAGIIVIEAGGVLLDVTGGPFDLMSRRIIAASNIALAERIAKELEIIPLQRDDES
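Measured: the HTRF emission ratio (665/620 nm) plus the 620 nm donor channel, each fitted to the Hill equation to give AC50. Cells were CHO-M1 given compounds up to 46 uM and a 30 min carbachol stimulation at 37C.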
A number is an active result; . = inactive; ? = inconclusive; / = not tested or not shown; ! = a repeat was not active; [ ] = remark or other dose.

SMILES | LMNA splice mod | IMPase Li inh | IMPase inh
COc1cc2nc(=S)n3[nH]c(COc4ccccc4C)nc3c2cc1OC | . | . | /
Brc1ccc2ncnc(Nc3cccc4ccccc34)c2c1 | . | . | .
CCCCC(=O)Nc1cc2nn(-c3ccc(OC)cc3)nc2cc1C | . | ? | .
CCCn1c(-c2ccc(F)cc2)nc2c(NCCN(CC)CC)nc(C)nc21 | / | . | /
CC(=O)N1CCc2cc(CNS(=O)(=O)c3ccc(Cl)s3)ccc21 | . | / | /
CC(C)Cn1c(-c2ccccc2)nc(=S)c2c1CCCC2 | . | . | .
NC(=O)NCCS[C@H]1CCCC[C@@H]1O | / | . | /
Cc1cc(=O)c2c(O)c3c(O)cc(O)c4c5c(O)cc(O)c6c(O)c7c(=O)cc(C)c8c1c2c(c34)c(c65)c78 | / | 12.6µM | /
CC1=C2C(=CO[C@H](C)[C@H]2C)C(=O)C(C(=O)O)=C1O | / | . | /
CCOC(=O)CSc1nnc(-c2ccccc2NC(=O)c2ccccc2)o1 | . | 11µM | .
O=C(O)C1CC=CCC1C(=O)N1CCN(c2nc(-c3ccccc3Cl)c3cc(Br)ccc3n2)CC1 (stereo not drawn) | ? | 11µM | ?
COc1ccc(Br)c(C(=O)Nc2cc3c(cc2N2CCCCC2)n(C)c(=O)c(=O)n3C)c1 | / | / | .
COc1ccc(CCNC(=O)CSc2nc(N)c(C#N)c(-c3cccs3)c2C#N)cc1OC | ? | 28µM | .
N#Cc1c2c(c(-c3ccccc3Cl)[nH]c1=S)CCCC2 | ? | 10µM | /
COc1cccc(Cn2c(=O)cnc3cnc(Nc4ccccc4)nc32)c1 | ? | . | /
NC(Cc1cc(I)c(Oc2cc(I)c(O)c(I)c2)c(I)c1)C(=O)O (stereo not drawn) | / | . | /
CN(CC(=O)O)Cc1c[nH]c2ccccc12 | / | . | /
Cc1ccccc1NC(=O)CSc1nc(N)c(C#N)c(-c2cccs2)c1C#N | . | 5µM | ?
C=CCn1c(=S)[nH]c2ccccc2c1=O | . | . | .
Cc1cc(C)c2c(N)c(C(=O)Nc3ccccc3C(F)(F)F)sc2n1 | . | / | /
O=C(O)Cc1cn(-c2ccccc2)nc1-c1ccccc1 | . | . | /
CCOC(=O)C(C)(C)[C@H](O)C(C)C | / | . | /
Fc1ccc(-n2cc(-c3ccccc3)c3c(NC4CCCCC4)ncnc32)cc1 | . | / | /
COc1ccc(-n2c(=O)c(-c3cccs3)nc3cnc(N4CCOCC4)nc32)cc1 | . | . | /
Cc1nc(-c2ccc(Br)cc2)ccc1C(=O)O | . | 8.9µM | /
SMILES | LMNA splice mod | IMPase Li inh | IMPase inh
CN1CCN(c2ncc3nc(-c4cc(F)cc(F)c4)c(=O)n(CCC#N)c3n2)CC1 | . | . | /
Cc1nc(NCc2ccccc2)c2nc(-c3ccccc3)n(CCCN3CCOCC3)c2n1 | / | . | /
COc1ccccc1NC(=O)c1sc(NC(=O)c2ccco2)c(C#N)c1C | . | . | .
Cc1cc(C(=O)COC(=O)CNS(=O)(=O)c2ccc3ccccc3c2)c(C)n1-c1ccccc1 | ? | . | .
COC(=O)C1=C(C(=O)OC)[C@@H]2N(C)c3ccccc3[C@@]23C[C@@H](CO)N(C(=O)c2ccco2)C3=N1 | .[9.22 µM] | . | /
O=C(CCSc1nnc2ccc3ccccc3n12)Nc1ccc(F)cc1 | . | 11.2µM | ?
Cc1ccc(O)c(N=CC2=C(O)c3ccccc3C2=O)c1 | ? | 10µM | ?
COC(=O)Sc1nnc(-c2ccc(Br)cc2)o1 | . | 10µM | ?
Nc1c(C(=O)Nc2nc3ccccc3s2)sc2nc(-c3cccs3)ccc12 | ? | 11.2µM | ?
O=C(c1cc(-c2cccnc2)nc2ccc(Br)cc12)N1CCN(c2ncccn2)CC1 | . | 11µM | .
COc1ccc(-c2cc(=O)[nH]c(=S)[nH]2)cc1 | . | . | /
COC(=O)Cn1c(=NC(=O)c2nc3ccccc3s2)sc2cc(S(C)(=O)=O)ccc21 | . | 6.3µM | /
CCc1ccc(S(=O)(=O)c2nnn3c2nc(NCCNC(C)=O)c2ccccc23)cc1 | / | . | /
COc1ccccc1-c1nn2c(-c3ccc(C(C)(C)C)cc3)nnc2s1 | . | . | .
Cc1ccc(N2CC(NC(=O)c3cc4ccccc4o3)CC2=O)cc1 (stereo not drawn) | . | / | /
CC(C)Oc1ccc(/C(O)=C2/C(=O)C(=O)N(CCN3CCOCC3)C2c2ccccc2)cc1 (stereo not drawn) | . | 5µM | ?
O=C(Nc1nc2nccc(-c3ccccc3)n2n1)c1ccc(F)cc1 | ? | 10µM | /
CCC(=O)NC(=S)Nc1ccc(-c2nc3ccccc3s2)cc1 | . | 11µM | .
COc1cc(C2C(C(=O)c3ccc(C)o3)=C(O)C(=O)N2c2cc(C)on2)cc(OC)c1OC (stereo not drawn) | . | . | .
CCN(CC)S(=O)(=O)c1ccc(Cl)c(NC(=O)COc2ccc3c(C)cc(=O)oc3c2)c1 | ? | . | /
CCNc1ncc2nc(-c3ccccc3)c(=O)n(C3CC3)c2n1 | / | . | /
C=CCC(C)(O)c1ccc(OC)cc1 (stereo not drawn) | / | . | /
O=C(Nc1ccccn1)c1cc(-c2cccnc2)nc2ccc(Br)cc12 | . | 11µM | ?
COc1cccc(C2C(C(=O)c3cc4ccccc4o3)=C(O)C(=O)N2c2cc(C)on2)c1OC (stereo not drawn) | . | 11.2µM | ?
FC(F)(F)c1nnc2c(Sc3ccccc3)nc3ccccc3n12 | . | . | .
SMILES | LMNA splice mod | IMPase Li inh | IMPase inh
CCC(C)n1c(SCC(=O)Nc2cc(C)on2)nc2ccccc2c1=O (stereo not drawn) | . | . | .
S=c1nc(-c2ccccc2)n(Cc2ccco2)c2c1CCCC2 | . | 12.6µM | .
CC(=O)c1ccc(N2CCN(C(=O)c3cc(-c4cccnc4)nc4ccc(Br)cc34)CC2)cc1 | ? | . | /
NNC(=O)c1ccc(COc2ccccc2)cc1 | . | . | .
Cc1nn2c(N)c(C#N)cnc2c1-c1ccccc1 | . | . | .
COc1ccc(Cl)cc1NC(=O)Cn1ccn(Cc2ccc(C)cc2)c(=O)c1=O | . | / | /
O=C(Nc1nnc(SCc2ccccc2)s1)c1cc2c(s1)CCCC2 | . | . | .
COc1cccc(Cn2c(=O)c(C)nc3cnc(N4CCOCC4)nc32)c1 | / | . | /
O=C(O)C1CC=CCC1C(=O)N1CCN(c2nc(-c3ccccc3)c3ccccc3n2)CC1 (stereo not drawn) | . | . | .
Cc1cc(N2C(=O)C(O)=C(C(=O)c3cccs3)C2c2cccc(O)c2)no1 (stereo not drawn) | . | . | .
OCc1cn(-c2ccccc2)nc1-c1ccc(-c2nn(-c3ccccc3)cc2CO)cc1 | . | 28µM | .
COc1ccc(NC(=O)c2sc3nc(-c4ccc(OC)cc4)cc(C(F)(F)F)c3c2N)cc1 | / | / | .
COc1cccc(C2C(C(=O)c3cc4cccc(OC)c4o3)=C(O)C(=O)N2c2cc(C)on2)c1OC (stereo not drawn) | . | 10µM | ?
Nc1ccc(-c2nc3ccc(N)cc3[nH]2)cc1 | ? | . | /
O=C(Nc1c(O)c2ccccc2oc1=O)c1ccccc1Cl | / | / | .
COc1cccc(NC(=O)Cn2cnc3c(nc4n3CCCCC4)c2=O)c1 | . | / | /
Cc1ccc(C(=O)N2CCc3cc(CNS(=O)(=O)c4cccs4)ccc32)cc1 | . | / | /
NC(=O)c1ccc(-c2nc(-c3ccc4c(c3)OCO4)c(-c3ccccn3)[nH]2)cc1 | / | 2.5µM! | .
